GPR151 ag – human GPR151 activation; Q8TDV0; AID 1508602; activation, % at 11.2 µM; PathHunter beta-arrestin GPR151 cells, luminescence; 650,000 tested, 1% active; in the data active = activation above about 4.9%;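 note: 0% = median of compound wells and 100% = cells with positive control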
Target sequence (Q8TDV0 whole entry, looked up): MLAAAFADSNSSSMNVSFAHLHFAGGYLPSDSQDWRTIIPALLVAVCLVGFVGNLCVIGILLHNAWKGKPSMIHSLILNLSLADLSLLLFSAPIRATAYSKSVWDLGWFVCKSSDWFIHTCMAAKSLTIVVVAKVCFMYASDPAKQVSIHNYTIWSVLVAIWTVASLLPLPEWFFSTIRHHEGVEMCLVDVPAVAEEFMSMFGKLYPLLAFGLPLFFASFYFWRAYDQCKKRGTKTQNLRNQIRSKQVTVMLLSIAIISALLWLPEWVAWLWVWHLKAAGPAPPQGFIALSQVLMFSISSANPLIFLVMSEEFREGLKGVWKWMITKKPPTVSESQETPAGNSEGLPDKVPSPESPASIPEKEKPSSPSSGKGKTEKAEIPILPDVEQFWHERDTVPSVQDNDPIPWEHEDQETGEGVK
MITF inh – blocks human microphthalmia-associated transcription factor. O75030. AlphaScreen MITF homodimerization, bead proximity signal. inhibition, % at 2.6 µM. 650,000 tested, 0.91% active; in the data active = inhibition above about 50%;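 note: 0% = vehicle wells with protein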
FBW7 activator – activators of human E3 ligase FBW7. Q969H0. AlphaScreen FBW7–phospho-cyclin E peptide binding, activator screen. normalized activity (activation), % at 26.1 µM. 650,000 tested, 0.13% active. AID 1259310; in the data active = normalized activity above about 1.9%;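 note: purified mutant Fbw7 with reduced substrate affinity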
TEAD-YAP inh – TEAD-YAP interaction inhibition | 640,000 tested, 1.4% active | HEK-TIYL cells, TEAD-Gal4/YAP UAS-luciferase luminescence | inhibition, % at 9.12 µM; in the data active = inhibition above about 32%;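 note: 0% = median of test compound wells and 100% = reference inhibitor wells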
MITF inh conf – human MITF inhibition, confirmation; shares compounds with MITF inh; AlphaScreen MITF homodimerization, biotin/His-MITF beads; inhibition, % at 2.6 µM; 4,700 tested, 16% active; AID 1259372;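 active = inhibition above a cutoff derived from the DMSO control wells, cut at about 28% in these data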;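 note: 0% = MITF dimer wells with DMSO only; inhibitors lower the bead chemiluminescence by keeping MITF from dimerizing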
AlphaScreen DR – optically interferes with AlphaScreen signal in dose response; AlphaScreen optical interference counterscreen, cell-free; shares compounds with MITF inh; 480 tested, 6% active; IC50, µM; AID 1259373; call rule not given here
AS interf ctr – counter-screen: compounds optically interfering with AlphaScreen | shares compounds with MITF inh | LysRS AlphaScreen counterscreen, signal interference, triplicate | inhibition, % at 2.6 µM | 4,700 tested, 7.6% active | AID 1259376;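 active = inhibition above a cutoff derived from the DMSO control wells, cut at about 30% in these data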
Active calls of the source: *; nt = not tested or not shown. A selection: hits, their analogues and other compounds. The true share with any hit is near 3.4%.

SMILES | GPR151 ag | MITF inh | FBW7 activator | TEAD-YAP inh | MITF inh conf | AS interf ctr | others
Cc1cc2c(c(=O)[nH]1)C(=O)O/C2=C\c1cccs1 | -0.6 | -1.8 | -0.2 | -8.4 | nt | nt
O=C1N[C@@H](Cc2ccc(O)cc2)C(=O)N2CCN(C(=O)c3cccc4ccccc34)C[C@H]12 | 0.9 | -19.7 | -0.1 | -6.7 | nt | nt
O=C(Nc1ccc(F)cc1F)NC1(C(=O)NCc2cccs2)CCCCC1 | 0.7 | 5.8 | 0.0 | 2.4 | nt | nt
CCc1ccc(CN2CCN(S(=O)(=O)c3ccc(C)cc3)CC2)cc1 | 1.4 | 58.1* | 0.7 | -0.2 | 7.5 | 7.1
Cc1ccnc(NC(=O)CSC2=NC(=O)C(c3ccccc3)C(=O)N2)c1 (stereo not drawn) | 1.2 | 92.7* | -0.2 | 2.6 | 1.9 | 9.1
O=C(Nc1c2c(nn1-c1ccc(Cl)cc1)CSC2)c1cc([N+](=O)[O-])ccc1Cl | 0.5 | 6.8 | -0.1 | 5.7 | nt | nt
CC1=NN2C(=N)/C(=C\c3ccc(SCc4ccco4)o3)C(=O)N=C2S1 | 0.1 | 11.9 | -0.5 | 12.0 | nt | nt
CN(c1ccccc1)S(=O)(=O)c1ccc(/C(O)=C(\C#N)c2nc3ccccc3n2C)cc1 | -0.4 | 61.7* | -0.2 | 0.5 | -5.1 | 4.7
NC(=O)c1ccc(-c2cccs2)s1 | -0.1 | 59.3* | -0.1 | -5.7 | 38.7* | 2.7 | AlphaScreen DR=>7.32
COCCCNC1CS(=O)(=O)CC1O (stereo not drawn) | 1.4 | -1.2 | -0.1 | 5.8 | nt | nt
COC(=O)c1ccc(OCCCCN2CC(C)OC(C)C2)cc1 (stereo not drawn) | 1.5 | 53.9* | 0.0 | -3.5 | 15.9 | 1.6
CCCN1C(=O)C(O)(CC(=O)c2ccc(OC)c([N+](=O)[O-])c2)c2ccccc21 (stereo not drawn) | 1.0 | 5.5 | 0.0 | 5.6 | nt | nt
O=C(Nc1ccc(Oc2ccccc2)cc1)c1ccnc(-c2cccs2)c1 | -1.3 | 56.8* | -0.1 | 6.2 | 53.3* | -6.2 | AlphaScreen DR=>6.71
Cn1c(-c2cccc([N+](=O)[O-])c2)cnc1NCc1cccc(F)c1 | 0.1 | 52.4* | -0.1 | -10.7 | -7.6 | -7.7
COc1ccc(CC2(C)OC(c3ccncc3)=NN2C(C)=O)cc1 (stereo not drawn) | 0.7 | 4.4 | 0.1 | 9.8 | nt | nt
CCCNC(=O)C1CCC(CNS(=O)(=O)c2ccc(OC)cc2)CC1 (stereo not drawn) | -0.5 | -10.4 | 0.0 | -3.5 | nt | nt
O=C(N/N=C/c1ccccc1[N+](=O)[O-])c1ccc([N+](=O)[O-])cc1 | -0.2 | 12.0 | 0.1 | -51.0 | nt | nt
CC(C(=O)Nc1ncn[nH]1)c1ccc([N+](=O)[O-])cc1 (stereo not drawn) | -0.9 | 8.4 | -0.5 | 12.1 | nt | nt
Fc1ccccc1CN1CCC(N2CCCCC2)CC1 | -0.5 | -19.5 | -0.1 | 4.6 | nt | nt
O=C(O)c1cccc(-n2cccc2/C=C\[N+](=O)[O-])c1 | 0.4 | 63.2* | -0.4 | -8.1 | 58.7* | 6.3 | AlphaScreen DR=>6.48
O=C(CNC1CCCCC1)Nc1ccc(C(=O)N2CCCCC2)cc1 | 0.4 | 53.0* | 0.3 | 0.3 | 6.7 | 13.5
O=C(Nc1ccccc1C(=O)O)c1cncc(Br)c1 | -4.1 | 56.6* | 0.1 | -9.2 | 11.2 | 13.8
Nc1nc(SCC(=O)Nc2cc([N+](=O)[O-])ccc2F)n[nH]1 | 1.4 | 50.9* | -0.3 | 7.0 | 1.5 | 1.9
CSc1ccccc1C(=O)Nc1nc(-c2ccccn2)cs1 | -1.0 | 27.6 | -2.0 | 13.8 | nt | nt
C[C@@H]1NC(=O)[C@H]2CN(C(=O)NC3CCCCC3)CCN2C1=O | -0.7 | 77.2* | -0.4 | 11.3 | 73.8* | -10.4 | AlphaScreen DR=>6.48
SMILES | GPR151 ag | MITF inh | FBW7 activator | TEAD-YAP inh | MITF inh conf | AS interf ctr | others
CCN(c1ccccc1)c1c([N+](=O)[O-])ccc2nonc12 | -0.3 | 66.0* | -0.5 | -1.5 | 59.4* | 54.5*
O=C(c1cccnc1)N1CCN(Cc2ccccc2[N+](=O)[O-])CC1 | -1.0 | 82.3* | -0.2 | 4.5 | -2.2 | -2.8
COc1cc(CN2CCN(S(=O)(=O)c3ccccc3)CC2)cc(OC)c1OC | -0.2 | 41.8 | -0.1 | -5.2 | nt | nt
CC1=C(C(=O)N2CCCCC2)C(c2ccc(C(F)(F)F)cc2)C2=C(CC(C)(C)CC2=O)N1 (stereo not drawn) | 0.6 | -11.1 | -0.2 | 3.1 | nt | nt
Cc1ccc(S(=O)(=O)N2CCN(Cc3ccccc3Cl)CC2)cc1 | 3.4 | 57.4* | -0.1 | -13.9 | -4.0 | -7.2
CCC(=O)c1ccccc1OCCCCN1CCN(CC)CC1 | 4.2 | 60.1* | -0.1 | 8.4 | 17.6 | 12.7
CCNC(=O)c1c(NC(=O)c2cccs2)sc2c1CCC(C(C)(C)C)C2 (stereo not drawn) | -0.4 | -1.7 | 0.0 | -8.1 | nt | nt
Brc1cccc(OCCn2cnc3ccccc32)c1 | 0.1 | 68.1* | 0.0 | -2.6 | 4.0 | 15.7
CCC(C)NC(=O)C(=O)c1c[nH]c2ccccc12 (stereo not drawn) | -0.3 | 8.5 | -0.1 | -12.6 | nt | nt
CCCCCC1CCC(c2ccc(-c3ccc(O)cc3)cc2)CC1 (stereo not drawn) | 1.9 | 5.2 | 0.0 | 7.5 | nt | nt
COc1cccc(CN2CCN(Cc3ccc(Cl)cc3)CC2)c1OC | 0.6 | 70.4* | 0.0 | -9.7 | 2.4 | 7.9
COc1ccc(C2CCN(CC(=O)NC(C)(C)C)CC2)cc1 | 0.7 | 37.5 | -0.2 | -5.8 | nt | nt
CN(C)S(=O)(=O)c1cccc(-c2cn3cc(Cl)ccc3n2)c1 | -0.9 | 15.0 | 0.4 | -44.0 | nt | nt
COc1ccc(N2C(=O)C3CCCN3C2c2cc(OC)ccc2OC)cc1 (stereo not drawn) | 0.2 | 18.3 | 0.8 | 9.4 | nt | nt
CN1CCN(C(=O)C2CCCN(S(=O)(=O)c3ccc(F)cc3)C2)CC1 (stereo not drawn) | 1.2 | 74.4* | 0.0 | -5.0 | -10.7 | -3.3
COc1cc(NC(=O)c2cccc(-c3ccc(N4CCOCC4)nc3)c2)cc(OC)c1OC | -2.0 | 8.9 | 0.1 | -42.3 | nt | nt
CN(CCc1ccccn1)Cc1ccc(F)cc1 | -1.0 | 77.9* | -0.1 | -3.8 | 32.9* | 16.7 | AlphaScreen DR=>6.59
Fc1ccc(C2CCN(Cc3cccnc3)CC2)cc1 | -0.2 | 53.1* | -0.1 | -2.0 | 3.8 | 9.0
N#CCCSc1ccccc1NC(=O)c1ccc(Cl)s1 | 2.0 | -4.5 | 0.2 | -5.8 | nt | nt
CCC[C@@H]1NC(=O)[C@H]2CN(C(=O)NC3CCCCC3)CCN2C1=O | 0.7 | 76.7* | 0.1 | 4.9 | 71.1* | -10.1 | AlphaScreen DR=>6.48
O=C(Cn1cc2c(n1)CCCC2)NCCCN1CCCCC1 | 0.7 | 0.2 | 0.8 | 2.2 | nt | nt
Cn1c(-c2cccc([N+](=O)[O-])c2)cnc1NCc1ccc(F)cc1 | 0.4 | 38.0 | -0.1 | -4.2 | nt | nt
CCN(CC)CCCNC(=O)C1c2ccccc2C(=O)N(CC(C)C)C1c1cccs1 (stereo not drawn) | 0.7 | 10.3 | 0.6 | -3.7 | nt | nt
O=C1Nc2ccc(I)cc2/C1=C/c1cc(Br)c(O)c(Br)c1 | 0.5 | 19.6 | -0.2 | 7.6 | nt | nt
O=C(c1ccccc1Cl)N1CCN(c2ccc([N+](=O)[O-])cc2)CC1 | 0.0 | 96.6* | -0.1 | 25.1 | 7.4 | 10.6
SMILES | GPR151 ag | MITF inh | FBW7 activator | TEAD-YAP inh | MITF inh conf | AS interf ctr | others
Cc1ccccc1NC(=O)C1(N(Cc2ccccc2)C(=O)Cc2nc(N)n[nH]2)CCCCC1 | -0.6 | 78.7* | -0.7 | 0.2 | 101.0* | 100.6*
CCN(CC)c1ccc(C(c2c(C)[nH][nH]c2=O)c2c(C)[nH][nH]c2=O)cc1 | 0.4 | 77.4* | -0.7 | 10.3 | 71.1* | -1.6
COc1ccc(OC)c(CN2CCN(Cc3cc(OC)ccc3OC)CC2)c1 | 2.6 | 57.1* | -0.1 | -1.6 | -3.5 | -3.3
Oc1ccc(-c2nc3cnccn3c2NC2CCCC2)cc1O | -1.2 | -4.7 | -0.1 | -30.9 | nt | nt
COc1ccc2c(c1OC)C(=O)OC2Nc1cccc(NC(C)=O)c1 (stereo not drawn) | -0.3 | 8.8 | 1.1 | -1.9 | nt | nt
C=CCc1ccccc1OCCOCCNCCCOC | -0.4 | 58.0* | 0.4 | 11.8 | -11.1 | -5.3
